USP1 inh: USP1/UAF1 (human) deubiquitinase inhibition; O94782; recombinant USP1/UAF1, Ub-Rhodamine cleavage fluorescence; Potency, µM (highest dose often 57.1 µM), without a hit: top-dose activity change, negative = inhibition, actives largely listed as inhibitors; 390,000 tested, 0.23% active; AID 743255; note: potency is the fitted concentration of half-maximal effect; nearly all actives have a fitted effect of over 60% in size
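USP1/UAF1 complex (1 nM) preincubated 15 min at room temperature with compound, then Ub-Rho substrate (150 nM final) added. Kinetic fluorescence at 480/540 nm over 6 reads at 60 s intervals; 50 mM HEPES pH 7.8, 0.5 mM EDTA, 0.1 mg/ml BSA, 1 mM TCEP, 0.01% Tween-20.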
Tau FP inhib: inhibitors of human tau fibril formation; Potency, µM (doses to about 57.7 µM), without a hit: at the highest dose activity, negative = inhibition, most hits filed as inhibitors; K18 P301L tau heparin fibrillization, Alexa594 FP, 6 h; 280,000 tested, 0.39% active; P10636; AID 1468; note: potency is the fitted concentration of half-maximal effect; nearly all actives have a fitted effect of over 55% in size
Target sequence (P10636 561-689 P618L limits assumed): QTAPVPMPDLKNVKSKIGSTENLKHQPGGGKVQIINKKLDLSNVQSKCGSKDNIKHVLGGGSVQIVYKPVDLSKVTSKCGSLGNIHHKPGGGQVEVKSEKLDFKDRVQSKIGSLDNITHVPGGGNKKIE
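Heparin (20 uM) drove fibril formation of recombinant tau K18 P301L, 15 uM unlabeled with 0.24 uM Alexa 594 label, for 6 hr at 37 C in 100 mM sodium acetate pH 7. Fluorescence polarization (555/632 nm) read 1 hr after 30 uM ThT.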
Tau fluor cs: counter-screen for tau fibril formation inhibitors; AID 1463; 280,000 tested, 0.93% active; tau K18 P301L Alexa594 fluorescence, heparin fibrillization; Potency, µM (series often up to 57.7 µM), for inactives: top-dose activity change, negative = decrease; note: potency is the fitted concentration of half-maximal effect; nearly all actives have a fitted effect of over 55% in size
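Human K18 P301L tau (15 uM unlabeled plus 0.24 uM Alexa 594-labeled, final) in 100 mM sodium acetate pH 7 was mixed with compound and 20 uM heparin and incubated 6 hr at 37 C.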
Tau ThT inhib: inhibitors of human tau fibril formation, thioflavin T binding; P10636; recombinant tau K18 P301L, heparin-induced fibrillization, ThT fluorescence; Potency, µM (highest dose often 57.4 µM), inactives show at the highest dose activity, negative = inhibition, hits mostly inhibitors; 270,000 tested, 2.1% active; note: potency is the fitted concentration of half-maximal effect; nearly all actives have a fitted effect of over 55% in size
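Using a mix of unlabeled (15 uM) and Alexa 594-labeled (0.24 uM) tau K18 P301L, heparin-triggered fibrillization over 6 hr at 37 C was scored by ThT fluorescence.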
FBPA coupling cs: counter-screen for Giardia aldolase inhibitors: coupling enzyme system; activity change, negative = inhibition, % at 58.2 µM, hits read low; AID 2472; 290,000 tested, 0.67% active; coupling enzyme system counterscreen, AmpLite Red fluorescence; in the data active = activity change below about -30%
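Activity here indicates interference with the coupling reaction, not aldolase inhibition. Compounds at 57.5 uM final met coupling enzymes for 10 min at RT; substrate and AmpLite Red detection followed, with a 525/598 nm fluorescence read after 20 min.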
* marks the source's active call; other numbers are inactive results; ? = inconclusive; . = no result given; [ ] = remark or other dose. Only some compounds are listed: those with a hit (about 2.3% of all), similar ones and a draw of the others. Unless noted, calls come from the whole dose curve; as a rule, active = well fitted curve in the direction sought with a large enough effect; inconclusive = small, poorly fitted or top-dose-only effect, or another doubt; inactive = no such curve, though single readings can be large; an effect the other way counts as inactive or inconclusive. % is set by controls: 0 for no effect and ±100 for the full control effect.

SMILES | USP1 inh | Tau FP inhib | Tau fluor cs | Tau ThT inhib | FBPA coupling cs
CC1=CC(C)(C)Nc2ccc(OC(=O)C(Cc3ccccc3)N3C(=O)c4ccccc4C3=O)cc21 (stereo not drawn) | -9.1% | 11.0% | ? | -17.1% | -4.7
N=C1/C(=C\c2ccc(SCc3ccccc3)o2)C(=O)N=C2SC=NN12 | -12.8% | ? | -18.8% | 8.91µM* | 3.2
CN1/C(=C\C=C2/SC(=S)N(CC(=O)O)C2=O)C(C)(C)c2ccccc21 | 25.1µM* | -10.6% | ? | 3.98µM* | -13.4
Cc1ccccc1C(=O)NC1(C(F)(F)F)C(=O)Nc2c1c(=O)[nH]c(=O)n2CCc1ccccc1 (stereo not drawn) | 4.5% | -2.7% | 3.5% | 0.2% | .
Cc1ccccc1CNC(=O)c1oc2c(c1C)-c1[nH]ncc1CC2 | -23.6% | ? | ? | -15.9% | .
CC(C)CCNC(=O)Nc1ccc2c(c1)N(Cc1ccccc1)C(=O)c1ccccc1S2 | -19.2% | 14.1µM* | -23.9% | 9.6% | .
CC(=O)Nc1sc2c(c1C(N)=O)CCCC2 | -4.9% | -1.0% | -4.9% | -8.3% | -0.7
N=C1/C(=C/c2ccc(-c3cccc(C(=O)O)c3)o2)C(=O)N=C2SC(CC(=O)N3CCOCC3)=NN12 | -20.7% | . | . | . | 6.9
COc1ccc(Br)cc1CNC(=O)c1cc2n(n1)CCCN(Cc1ccc(C)cc1)C2=O | -16.1% | 0.5% | -8.7% | -12.7% | .
COCC(=O)OC1CCn2c1nc1c2C(=O)C(C)=C(NC(C)=O)C1=O (stereo not drawn) | 4.47µM* | . | . | . | .
CC(C)Cn1c(N)c(C(=O)NCC2CCCO2)c2nc3ccccc3nc21 (stereo not drawn) | -19.9% | -10.3% | ? | ? | -47.4*
Cc1ccc(C)c(NC(=O)Nc2ccc3c(c2)OCO3)c1 | -23.5% | . | . | . | .
CCN(CC)S(=O)(=O)c1ccc(C(=O)NCCSc2c[nH]c3ccccc23)cc1 | -17.3% | 16.0% | ? | ? | -0.7
N#Cc1ncc(-c2ccc3c(c2)OCCOCCOCCOCCOCCO3)nc1C#N | -16.4% | ? | -9.6% | 22.4µM* | 2.7
Cc1ccc2nc(SCc3nc(-c4ccc(Cl)cc4)no3)[nH]c2c1 | -23.7% | 17.8µM* | 10µM*[quencher] | ? | .
CN(C)CCN(Cc1ccco1)C(=O)c1cc2c(s1)-c1ccccc1OC2 | -16.2% | 2.2% | -8.8% | -8.9% | .
CN1CCN(C(=S)NC(=O)c2ccc(C(C)(C)C)cc2)CC1 | -16.7% | 6.7% | -1.0% | 4.0% | 2.1
Cc1cccc(N2CCN(S(=O)(=O)c3csc(C(N)=O)c3)CC2)c1C | -11.6% | -11.5% | ? | -3.5% | .
COc1ccc(CC(=O)N/N=C(\C)CC(=O)Nc2ccc(N(C)C)cc2)cc1 | -10.1% | . | . | . | -0.5
CCOc1ccc(N2C(=O)/C(=C\c3ccc(O)c(OC)c3)S(=O)(=O)C2c2cccc([N+](=O)[O-])c2)cc1 (stereo not drawn) | -17.9% | 8.1% | 31.6µM*[quencher] | ? | 2.5
C/C(Cn1cnc([N+](=O)[O-])n1)=N\NC(=O)c1ccccc1 | -11.4% | 10.0% | 5.2% | -2.2% | -6.4
CCC(C)(C(=O)NC1CCCC1)N(Cc1cccs1)C(=O)c1ccccn1 (stereo not drawn) | -12.2% | 0.0% | -8.2% | -3.4% | -37.6*
CCOc1ccc(N=C(C)C2=C(O)c3ccccc3C2=O)cc1 | -2.9% | -6.3% | ? | . | -0.8
COC(=O)c1c(C)sc(-c2c(-c3ccc(F)cc3)[nH]c3[nH]c(=O)[nH]c(=O)c23)c1O | -12.1% | 5.5% | 10µM*[quencher] | ? | .
CCOC(=O)c1ccc(NC(=S)NCCc2ccc(F)cc2)cc1 | -3.0% | 28.2µM* | ? | 6.3% | -0.6
SMILES | USP1 inh | Tau FP inhib | Tau fluor cs | Tau ThT inhib | FBPA coupling cs
Cn1c(=O)c2[nH]c(N=NNc3ccccc3F)nc2n(C)c1=O | -14.5% | ? | ? | 14.1µM* | -4.7
Cn1cc(S(=O)(=O)N2CCCCCC2)cc1C(=O)N1CCN(c2ccccc2F)CC1 | -23.6% | -0.8% | -9.0% | 0.1% | .
Cc1nc2cc(-c3ccccc3)nn2c(C)c1CCC(=O)NCc1cccc(Cl)c1 | -25.2% | -5.7% | -6.9% | 4.6% | .
O=C(CSc1nc2c(sc3ccccc32)c(=O)n1CCCC(=O)NC1CCCC1)Nc1ccc(F)cc1 | 23.7% | ? | -4.2% | 3.4% | .
O=C(NC1CCCCC1)c1ccc2c(c1)N(Cc1cccc(Cl)c1)C(=O)c1ccccc1S2=O (stereo not drawn) | ? | -1.9% | -12.3% | -7.4% | .
CC(=O)N1CCC2(CC1)OC(=O)C(C)=C2C(=O)NCc1ccc(Cl)cc1 | -0.5% | -1.4% | 2.2% | 7.5% | .
CCOC(=O)c1ccc(Nc2cc(-c3ccccc3)nc(C)n2)cc1 | -25.2% | ? | -29.7% | ? | .
Cc1ccc(Nc2ncnc3c2cnn3-c2ccccc2)c(C)c1 | -30.6% | -13.4% | -22.6% | ? | .
COc1ccc(C2C=C(c3cccc(OC)c3)Nc3c(C(=O)Nc4ccccc4)cnn32)cc1 (stereo not drawn) | -24.9% | ? | -14.0% | 6.5% | .
Fc1ccc(Nc2nc(SCc3ccc(Cl)cc3)nc3ccccc23)cc1 | ? | 7.94µM* | ? | ? | .
Cc1c(NC(=O)C(C)(C)Oc2ccc(Cl)cc2)cccc1-c1nc2ccccc2o1 | ? | -3.9% | -20.3% | ? | .
O=S(=O)(Nc1nc2ccccc2nc1-[n+]1cccc(N=C([O-])c2ccc(Cl)cc2)c1)c1ccccc1 | ? | -5.6% | ? | 15.8µM* | 0.2
O=C(N/N=C/c1c(O)n(-c2ccccc2Cl)c(=O)c2ccccc12)c1cccnc1 | ? | 8.5% | -8.5% | -15.3% | 2.4
CCn1c2ccccc2c2nc3cc(S(=O)(=O)N4CCOCC4)ccc3nc21 | ? | 31.6µM* | -27.0% | 25.1µM* | -0.2
CCOC(=O)c1noc2nc(C)n(CC(=O)Nc3cc(Cl)ccc3OC)c(=O)c12 | -23.2% | -7.3% | -5.5% | 3.5% | .
Cc1nnc2c(Nc3cccc(O)c3)nc3ccccc3n12 | -13.5% | -2.7% | -5.5% | 0.3% | .
O=C1C(Cl)=C(Nc2ccccc2)C(=O)c2ccccc21 | -25.1% | ? | 3.55µM*[quencher] | 3.16µM* | -33.2*
Cc1cc(C)c2c(=O)cc(C(=O)Nc3ccc(S(=O)(=O)N(C)Cc4ccccc4)cc3)oc2c1 | ? | ? | -18.2% | 3.7% | .
COC(=O)c1c(N)n(-c2ccc(NC(C)=O)cc2)c2nc3ccccc3nc12 | ? | 12.4% | -8.4% | ? | -30.5*
CN(C)c1ccc(N=Nc2ccccc2C(=O)OCC(=O)N(C)C2CCCCC2)cc1 | -21.6% | 12.2% | ? | 7.94µM* | -0.6
O=C1c2cccc3cccc(c23)C(=O)N1c1cccnc1 | -13.2% | 12.6µM* | ? | -7.0% | 5.9
CC[C@H](C)[C@H](NC(=O)[C@H](C)NC(=O)[C@@H](N)C(C)C)C(=O)N[C@H](C(=O)N[C@H](C(=O)N[C@@H](CC(C)C)C(=O)N[C@H](C(=O)N[C@@H](CCCCN)C(=O)O)C(C)C)C(C)C)[C@@H](C)O | . | . | . | . | 3.4
Cc1ccc(N=Nc2c(N)[nH]n3c(=O)c4c(nc23)CCCC4)cc1 | . | 2.4% | -12.7% | 1.41µM* | -3.7
CC(Sc1nc(=O)cc(N)n1CCc1ccccc1)C(=O)Nc1ccccc1C#N (stereo not drawn) | -20.3% | -4.0% | -18.2% | -11.7% | .
